This is an account of results in PubChem BioAssay AID602143 (Vanderbilt Specialized Chemistry Center, 2011).

Activity calls are given as the source filed them. Cut-off read from the data, not from the text of the source: active = remaining activity below about 50%; inactive = the rest.

In the assay the target is Phospholipase D2 (Homo sapiens) (UniProt O14939). The assay can be described thus: cellular phospholipase D2 activity inhibition – cell-based, HEK293, single concentration (AID 602143).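 Note: tested at 200 nM.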 Particulars: HEK293 cellular PLD2 activity, percent of control; stronger effect = lower value.
Sequence of Phospholipase D2 (Homo sapiens) (O14939 whole entry, looked up): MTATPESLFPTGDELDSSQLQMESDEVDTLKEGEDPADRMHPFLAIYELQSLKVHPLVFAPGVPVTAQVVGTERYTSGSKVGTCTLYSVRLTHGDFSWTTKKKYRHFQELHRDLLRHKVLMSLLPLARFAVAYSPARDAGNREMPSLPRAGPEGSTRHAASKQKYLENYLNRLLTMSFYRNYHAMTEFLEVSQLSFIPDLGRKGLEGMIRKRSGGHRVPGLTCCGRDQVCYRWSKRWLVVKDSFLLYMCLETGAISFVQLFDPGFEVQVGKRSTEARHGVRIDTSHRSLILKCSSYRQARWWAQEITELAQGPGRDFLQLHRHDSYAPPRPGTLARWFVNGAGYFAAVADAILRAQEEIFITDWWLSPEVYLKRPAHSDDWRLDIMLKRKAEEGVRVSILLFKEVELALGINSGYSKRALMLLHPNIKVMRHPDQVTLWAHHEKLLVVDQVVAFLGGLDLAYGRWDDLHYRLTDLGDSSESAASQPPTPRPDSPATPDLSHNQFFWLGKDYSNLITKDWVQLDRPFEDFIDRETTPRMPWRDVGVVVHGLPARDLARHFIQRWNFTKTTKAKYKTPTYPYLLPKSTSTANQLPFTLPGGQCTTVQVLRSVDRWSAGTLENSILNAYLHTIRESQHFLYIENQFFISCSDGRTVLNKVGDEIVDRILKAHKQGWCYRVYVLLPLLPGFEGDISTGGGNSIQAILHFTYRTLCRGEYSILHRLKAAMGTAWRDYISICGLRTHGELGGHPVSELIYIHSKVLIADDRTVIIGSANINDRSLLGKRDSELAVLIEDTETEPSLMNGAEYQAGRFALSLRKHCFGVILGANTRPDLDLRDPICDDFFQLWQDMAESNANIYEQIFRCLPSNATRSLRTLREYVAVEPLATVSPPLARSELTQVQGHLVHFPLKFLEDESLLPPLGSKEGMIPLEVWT
Sequence of Phospholipase D2 (Homo sapiens) (O14939 whole entry, looked up): as above
Consider `C[C@@H](CN1CCC(n2c(=O)[nH]c3ccccc32)CC1)NC(=O)c1cc2ccccc2[nH]1`, for which the remaining activity was 0.434% (active).
The value for `C[C@@H](CN1CCC2(CC1)CCN(C)C2=O)NC(=O)c1cnc2ccccc2c1` was 113% (inactive); that for `C[C@@H](CN1CCC(c2nc3ccccc3[nH]2)CC1)NC(=O)c1ccc2ccccc2c1` was 86.5% (inactive).
To `O=c1[nH]c2ccccc2n1C1CCN(CCNS(=O)(=O)c2ccccc2Br)CC1` belongs 75.8% (inactive); to `O=c1[nH]c2ccccc2n1C1CCN(CCN2CCCC2)CC1`, 93.8% (inactive).
To `O=C(NCCN1CCC(n2c(=O)[nH]c3ccccc32)CC1)c1ccccc1-c1ccccc1` belongs 83.4% (inactive); to `O=C(NCCN1CCC(n2c(=O)[nH]c3ccccc32)CC1)C1CCCCCCCCCC1`, 81.3% (inactive); to `C[C@@H](CN1CCC2(CNCc3ccccc32)C1)NC(=O)c1ccc2ccccc2c1` (stereo partly specified), 91% (inactive).
As for `O=C(NCCN1CCC2(CC1)CNc1ccccc12)c1ccc2ccccc2c1`, the remaining activity is 61.8% (inactive).
The value for `O=C(NCCN1CCC2(C=Cc3ccccc32)CC1)c1ccc2ccccc2c1` was 119% (inactive); that for `CCCS(=O)(=O)NCCN1CCC(n2c(=O)[nH]c3ccccc32)CC1` was 64.7% (inactive); that for `O=C(NCCN1CCC2(CC1)CCN(c1ccccc1)C2=O)c1cnc2ccccc2c1` was 42.3% (active).
The value for `C[C@H](CN1CCC(n2nnc3ccccc32)CC1)NC(=O)c1cnc2ccccc2c1` was 68.5% (inactive).
To `C[C@@H](CN1CCC(n2c(=O)[nH]c3ccccc32)CC1)NC(=O)c1ccc[nH]1` belongs 39.9% (active); to `O=C(NCCN1CC=C(n2c(=O)[nH]c3ccccc32)CC1)C1CC1c1ccccc1` (stereo unspecified), 28.2% (active).
In the case of `O=C(NCCN1CCC(n2c(=O)[nH]c3ccccc32)CC1)C(c1ccccc1)(c1ccccc1)c1ccccc1`, the remaining activity was 93.2% (inactive).
To `C[C@@H](CN1CCC(n2c(=O)[nH]c3ccccc32)CC1)NC(=O)c1ccco1` belongs 97.1% (inactive).
To `O=c1[nH]c2ccccc2n1C1CCN(CCNS(=O)(=O)c2cccc3cccnc23)CC1` belongs 112% (inactive); to `CC1(C)[C@H]2CC[C@]1(CS(=O)(=O)NCCN1CCC(n3c(=O)[nH]c4ccccc43)CC1)C(=O)C2`, 72.8% (inactive).
To `Cc1ccc(C(=O)N[C@@H](C)CN2CCC(n3c(=O)[nH]c4cc(Br)ccc43)CC2)cc1` belongs 74% (inactive); to `Nc1cccc(Cl)c1C(=O)NCCN1CCC(n2c(=O)[nH]c3ccccc32)CC1`, 59.2% (inactive); to `O=C(C1C[C@@H]1c1ccccc1)N1CCC(n2c(=O)[nH]c3cc(Cl)ccc32)CC1` (stereo partly specified), 72.5% (inactive).
Turning to `O=C(NCCN1CCC(n2c(=O)[nH]c3ccccc32)CC1)c1cc2ccccc2c2ccccc12`, the remaining activity was 51.2% (inactive).
The value for `O=C(NCCN1CCC(n2c(=O)[nH]c3ccccc32)CC1)c1ccc2c(c1)CCCC2` was 96.1% (inactive); that for `O=C(c1ccc2ccccc2c1)N1CCC(n2c(=O)[nH]c3cc(Cl)ccc32)CC1` was 77.7% (inactive).
`O=C(NCCN1CCC(n2c(=O)[nH]c3ccccc32)CC1)NCc1cccc(F)c1`: the remaining activity was 101% (inactive).
For the compound `Cn1c(=O)n(C2CCN(CCNC(=O)[C@H]3C[C@@H]3c3ccccc3)CC2)c2ccccc21`, the remaining activity was 78.4% (inactive).
In the case of `C[C@@H](CN1CCC(n2c(=O)[nH]c3cc(-c4ccsc4)ccc32)CC1)NC(=O)[C@H]1C[C@@H]1c1ccccc1`, the remaining activity is 81.2% (inactive).
To `O=C(NCCN1CCC(n2c(=O)[nH]c3ccccc32)CC1)NC(c1ccccc1)c1ccccc1` belongs 123% (inactive); to `C[C@@H](CN1CCC(c2nc3ccc(F)cc3[nH]2)CC1)NC(=O)[C@H]1CC1c1ccccc1` (stereo partly specified), 92.5% (inactive).
As for `C[C@@H](CN1CCC(n2nnc3cc(C(F)(F)F)ccc32)CC1)NC(=O)c1ccc2ccccc2c1`, the remaining activity was 107% (inactive).
With `O=C(NCCN1CCC(C(=O)Nc2ccccc2)CC1)c1ccc2ccccc2c1`, the remaining activity is 106% (inactive).
To `C[C@@H](CN1CCC(n2c(=O)[nH]c3cc(F)ccc32)CC1)NC(=O)c1ccc(F)c(F)c1` belongs 85.2% (inactive); to `Cc1ccccc1NC(=S)NCCN1CCC(n2c(=O)[nH]c3ccccc32)CC1`, 145% (inactive).
To `CCNC(=S)NCCN1CCC(n2c(=O)[nH]c3ccccc32)CC1` belongs 78.2% (inactive); to `C[C@@H](CN1CCC(n2c(=O)[nH]c3ccccc32)CC1)NC(=O)Cc1cccs1`, 99.6% (inactive).
